Experimental findings from PubChem BioAssay (EPA / NIEHS) are described below.

The structures appear in SMILES notation. Inconclusive results are not listed. Calls of active or inactive are those of the source. Rule for the calls, unless noted: active = hit-call score of the fitted dose curve at least 0.9, where 1 is the maximum; inactive = score below 0.9.

Experiment [1] concerns the target Retinoic acid receptor RXR-alpha (Homo sapiens) (UniProt P19793). Nature of the experiment: ATG_RXRa_TRANS: Attagene TRANS-FACTORIAL HepG2 Assay for human Retinoid X Receptor alpha (RXRa) (AID 2283012; active = hit-call score of the fitted dose curve at least 0.9, where 1 is the maximum). The method in brief: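 HepG2 cells transiently transfected with multiplexed GAL4-UAS reporter units and chimeric NR-GAL4 fusions, dosed 24 h. Reporter mRNA measured by RT-PCR, FAM labelling, HpaI digestion and capillary electrophoresis; gain-of-signal fitted relative to DMSO baseline.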

Read-out in experiment [2]: E-selectin (Homo sapiens) (UniProt P16581)
Nature of the experiment: BSK_3C_Eselectin: BioMAP Diversity Plus: 3C Assay for Eselectin Biomarker Activity (AID 2283015).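 For outcome: cell surface E-selectin protein quantified by ELISA 24 h after dosing.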 As to conditions: primary human endothelial cells (HUVEC); actives raise or lower the signal. The essentials:
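Primary human umbilical vein endothelial cells (3C system), read 24 h after compound addition; E-selectin measured by ELISA. Bidirectional curve fitting against DMSO baseline; cytotoxicity by parallel SRB total-protein staining.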

Read-out in experiment [3]: Interleukin-1 alpha (IL1a), IL1A (gene 3552)
Nature of the experiment: BSK_BE3C_IL1a: BioMAP Diversity Plus: BE3C Assay for Interleukin-1 alpha (IL1a) Biomarker Activity (AID 2283016). To be noted: primary human bronchial epithelial cells; actives raise or lower the signal. The essentials:
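Human primary bronchial epithelial cells (BE3C system) were dosed with compound and IL-1a measured by ELISA 24 h later. Activity was fitted bidirectionally against DMSO baseline; cytotoxicity was tracked in parallel cultures by SRB total-protein staining.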

Read-out in experiment [4]: Monocyte Chemoattractant Protein-1 (MCP1), CCL2 (gene 6347)
Description: BSK_3C_MCP1: BioMAP Diversity Plus: 3C Assay for Monocyte Chemoattractant Protein-1 (MCP1) Biomarker Activity (AID 2283017). To be noted: primary human endothelial cells (HUVEC); actives raise or lower the signal. The essentials: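 Human umbilical vein endothelial cells (3C system) exposed to chemicals for 24 h; MCP-1 quantified by ELISA against the DMSO baseline with bidirectional fitting, and parallel SRB staining used to assess cytotoxicity.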

Read-out in experiment [5]: Monocyte Chemoattractant Protein-1 (MCP1), CCL2 (gene 6347)
Nature of the experiment: BSK_4H_MCP1: BioMAP Diversity Plus: 4H Assay for Monocyte Chemoattractant Protein-1 (MCP1) Biomarker Activity (AID 2283018). As to conditions: primary human endothelial cells (HUVEC); actives raise or lower the signal. The method in brief: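 Human umbilical vein endothelial cells (4H system) dosed with chemical; MCP-1 measured by ELISA 24 h after dosing. Bidirectional curve fitting against DMSO negative control as baseline; parallel SRB total-protein staining tracks overt cytotoxicity.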

Read-out in experiment [6]: Human Leukocyte Antigen - DR isotype (HLADR), HLA-DRA (gene 3122)
Nature of the experiment: BSK_3C_HLADR: BioMAP Diversity Plus: 3C Assay for Human Leukocyte Antigen - DR isotype (HLADR) Biomarker Activity (AID 2283019).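 For outcome: ELISA of cell-surface HLA-DR on HUVEC 24 h after dosing.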 As to conditions: primary human endothelial cells (HUVEC); actives raise or lower the signal. The method in brief:
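HUVEC monoculture, HLA-DR measured by ELISA 24 h after chemical dosing. Fitted bidirectionally against DMSO baseline; parallel SRB staining assessed cytotoxicity, with 3C proliferation read by SRB at 48 h.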

Read-out in experiment [7]: Interleukin-8 (IL8), CXCL8 (gene 3576)
Nature of the experiment: BSK_3C_IL8: BioMAP Diversity Plus: 3C Assay for Interleukin-8 (IL8) Biomarker Activity (AID 2283020). To be noted: primary human endothelial cells (HUVEC); actives raise or lower the signal. The essentials: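 Primary human umbilical vein endothelial cells (3C system) were exposed to test chemical for 24 h, then IL-8 was quantified by ELISA. Responses were fitted bidirectionally against DMSO vehicle as baseline.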

Read-out in experiment [8]: Monokine induced gamma interferon (MIG), CXCL9 (gene 4283)
Description: BSK_3C_MIG: BioMAP Diversity Plus: 3C Assay for Monokine induced gamma interferon (MIG) Biomarker Activity (AID 2283021).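 For AC50: MIG protein level measured by immunoassay in the treated endothelial cultures.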 To be noted: primary human endothelial cells (HUVEC); actives raise or lower the signal. The method in brief: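 Primary human umbilical vein endothelial cells in the 3C system were exposed to chemical for 24 h, after which MIG was quantified by ELISA. Activity was fitted bidirectionally against DMSO as negative control and baseline.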

Experiment [9] is described as follows: BSK_3C_SRB: Viability Assessment in the BioMAP Diversity Plus: 3C Assay (AID 2283023).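 Note: fitted both ways against DMSO so a hit may be signal rise or drop.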 To be noted: primary human endothelial cells (HUVEC). The method in brief: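 Human umbilical vein endothelial cells in the 3C system, treated 24 h. Total protein measured by 0.1% sulforhodamine B staining after 10% TCA fixation, read at 560 nm; bidirectional fit versus DMSO.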

Read-out in experiment [10]: Matrix Metallopeptidase 1 (MMP1), MMP1 (gene 4312)
Description: BSK_BE3C_MMP1: BioMAP Diversity Plus: BE3C Assay for Matrix Metallopeptidase 1 (MMP1) Biomarker Activity (AID 2283024). As to conditions: primary human bronchial epithelial cells; actives raise or lower the signal. The method in brief: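 Primary human bronchial epithelial cells were dosed with test chemicals, and MMP1 levels were measured by ELISA 24 h later. Data were fitted bidirectionally against DMSO as the negative control and activity baseline.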

Read-out in experiment [11]: Pselectin, SELP (gene 6403)
Description: BSK_4H_Pselectin: BioMAP Diversity Plus: 4H Assay for Pselectin Biomarker Activity (AID 2283026). To be noted: primary human endothelial cells (HUVEC); actives raise or lower the signal. The method in brief:
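Primary human umbilical vein endothelial cells were exposed to test chemical for 24 h, then cell-surface P-selectin was quantified by ELISA. Activity was fitted bidirectionally against DMSO as negative control and baseline.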

The nature of experiment [12]: BSK_4H_SRB: Viability Assessment in the BioMAP Diversity Plus: 4H Assay (AID 2283027).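 For AC50: curves fitted both ways versus DMSO so AC50 may be loss or gain.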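 Note: cells exposed to compound for 24 h before staining.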 As to conditions: primary human endothelial cells (HUVEC). The essentials: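 Absorbance at 560 nm of SRB-stained total protein served as the viability read-out in confluent primary human umbilical vein endothelium 24 h after chemical treatment. Curves were fitted bidirectionally against DMSO as negative control.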

The nature of experiment [13]: BSK_BE3C_SRB: Viability Assessment in the BioMAP Diversity Plus: BE3C Assay (AID 2283028). As to conditions: primary human bronchial epithelial cells. The method in brief: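 Human bronchial epithelial primary cells in confluent culture, 24 h after chemical dosing; total protein by 0.1% SRB staining after 10% TCA fixation, read at 560 nm. Bidirectional fitting versus DMSO baseline.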

Read-out in experiment [14]: Urokinase-type plasminogen activator receptor (uPAR), PLAUR (gene 5329)
Nature of the experiment: BSK_4H_uPAR: BioMAP Diversity Plus: 4H Assay for Urokinase-type plasminogen activator receptor (uPAR) Biomarker Activity (AID 2283030). To be noted: primary human endothelial cells (HUVEC); actives raise or lower the signal. The method in brief:
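Human umbilical vein endothelial cells in the 4H system, 24 h after chemical dosing. Cell-surface uPAR measured by ELISA, fitted in both directions versus DMSO; cytotoxicity checked by SRB total protein in parallel cultures.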

Read-out in experiment [15]: Vascular endothelial growth factor receptor 2 (Homo sapiens) (UniProt P35968)
Nature of the experiment: BSK_4H_VEGFRII: BioMAP Diversity Plus: 4H Assay for Vascular endothelial growth factor receptor 2 (VEGFR2) Biomarker Activity (AID 2283031). As to conditions: primary human endothelial cells (HUVEC); actives raise or lower the signal. The essentials: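 Primary human umbilical vein endothelial cells (4H system), 24 h exposure; cell-surface VEGFR2 measured by ELISA. Bidirectional fitting versus DMSO; cytotoxicity checked in parallel by SRB total-protein staining.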

Read-out in experiment [16]: Human Leukocyte Antigen - DR isotype (HLADR), HLA-DRA (gene 3122)
Nature of the experiment: BSK_BE3C_HLADR: BioMAP Diversity Plus: BE3C Assay for Human Leukocyte Antigen - DR isotype (HLADR) Biomarker Activity (AID 2283032). As to conditions: primary human bronchial epithelial cells; actives raise or lower the signal. The method in brief:
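Human primary bronchial epithelial cells in the BE3C system were exposed to chemicals for 24 h, after which HLA-DR levels were quantified by ELISA. Activity was fitted bidirectionally, gain or loss of signal, against DMSO as negative control and baseline.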

Read-out in experiment [17]: Vascular cell adhesion molecule 1 (VCAM1), VCAM1 (gene 7412)
Description: BSK_4H_VCAM1: BioMAP Diversity Plus: 4H Assay for Vascular cell adhesion molecule 1 (VCAM1) Biomarker Activity (AID 2283033).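 For outcome: cell-surface VCAM-1 protein measured by ELISA.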 As to conditions: primary human endothelial cells (HUVEC); actives raise or lower the signal. The essentials:
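Primary human umbilical vein endothelial cells were exposed to chemicals for 24 h, after which VCAM-1 was quantified by ELISA. Responses were fitted bidirectionally against DMSO as negative control and activity baseline.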

For experiment [18], the target named is human Vitamin D Receptor (VDR), VDR (gene 7421) (UniProt P11473). Nature of the experiment: ATG_VDR_TRANS: Attagene TRANS-FACTORIAL HepG2 Assay for human Vitamin D Receptor (VDR) (AID 2283022; active = hit-call score of the fitted dose curve at least 0.9, where 1 is the maximum). The method in brief:
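HepG2 cells were transiently transfected with GAL4-UAS reporter units and a chimeric VDR-Gal4 construct, then dosed for 24 hours. Reporter mRNA was quantified by RT-PCR, fluorescent labeling, HpaI digestion and capillary electrophoresis; gain of signal analysed vs DMSO.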

Experiment [19] concerns the target human Retinoid X Receptor beta (RXRb), RXRB (gene 6257) (UniProt P28702). Nature of the experiment: ATG_RXRb_TRANS: Attagene TRANS-FACTORIAL HepG2 Assay for human Retinoid X Receptor beta (RXRb) (AID 2283013; active = hit-call score of the fitted dose curve at least 0.9, where 1 is the maximum). The method in brief: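 HepG2 cells transiently transfected with multiplexed reporter units driven by GAL4-UAS and exogenous chimeric NR-Gal4 proteins; treated 24 h. Reporter mRNA measured by RT-PCR, 6-FAM labelling and capillary electrophoresis; gain-of-signal fitted versus DMSO baseline.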

The target in experiment [20] is human Thyroid Receptor alpha (THRa1), THRA (gene 7067) (UniProt P10827). Description: ATG_THRa1_TRANS: Attagene TRANS-FACTORIAL HepG2 Assay for human Thyroid Receptor alpha (THRa1) (AID 2283014; active = hit-call score of the fitted dose curve at least 0.9, where 1 is the maximum). The method in brief:
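HepG2 cells transiently transfected with chimeric NR-Gal4 and GAL4-UAS reporter units, dosed 24 h. Reporter mRNA quantified by RT-PCR, fluorescent labeling, HpaI digestion and capillary electrophoresis; gain-of-signal fit versus DMSO.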

Chain of Retinoic acid receptor RXR-alpha (Homo sapiens) (P19793 whole entry, looked up, the tested form may be a part): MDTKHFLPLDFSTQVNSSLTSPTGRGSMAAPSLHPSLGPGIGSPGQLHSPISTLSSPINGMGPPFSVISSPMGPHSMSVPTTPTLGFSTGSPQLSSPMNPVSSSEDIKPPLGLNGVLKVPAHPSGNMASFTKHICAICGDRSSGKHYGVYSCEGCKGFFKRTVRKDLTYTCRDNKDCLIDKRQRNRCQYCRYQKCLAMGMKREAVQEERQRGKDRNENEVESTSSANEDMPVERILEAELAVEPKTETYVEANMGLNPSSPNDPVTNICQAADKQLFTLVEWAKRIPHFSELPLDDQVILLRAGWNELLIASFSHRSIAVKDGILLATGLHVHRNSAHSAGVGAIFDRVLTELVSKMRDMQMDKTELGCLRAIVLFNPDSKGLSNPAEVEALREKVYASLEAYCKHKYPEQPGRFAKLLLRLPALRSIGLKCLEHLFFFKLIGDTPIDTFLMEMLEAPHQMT
Chain of E-selectin (Homo sapiens) (P16581 whole entry, looked up): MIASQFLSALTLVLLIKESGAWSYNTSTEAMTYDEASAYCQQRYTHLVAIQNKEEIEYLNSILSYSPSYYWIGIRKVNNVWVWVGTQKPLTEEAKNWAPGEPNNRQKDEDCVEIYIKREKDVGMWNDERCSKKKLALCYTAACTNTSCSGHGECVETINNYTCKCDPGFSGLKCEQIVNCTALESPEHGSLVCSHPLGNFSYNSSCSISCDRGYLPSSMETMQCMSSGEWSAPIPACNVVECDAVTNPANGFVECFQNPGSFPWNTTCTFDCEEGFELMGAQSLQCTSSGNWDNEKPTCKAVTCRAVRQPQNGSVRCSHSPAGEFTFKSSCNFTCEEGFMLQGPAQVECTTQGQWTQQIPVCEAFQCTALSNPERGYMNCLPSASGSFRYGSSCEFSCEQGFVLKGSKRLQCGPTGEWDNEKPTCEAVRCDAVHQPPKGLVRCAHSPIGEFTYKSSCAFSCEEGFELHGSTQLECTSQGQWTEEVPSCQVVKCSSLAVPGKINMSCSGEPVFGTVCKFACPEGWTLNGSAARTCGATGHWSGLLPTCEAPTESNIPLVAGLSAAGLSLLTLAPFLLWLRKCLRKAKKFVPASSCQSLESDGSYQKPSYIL
Chain of human Vitamin D Receptor (VDR), VDR (gene 7421) (P11473 whole entry, looked up, the tested form may be a part): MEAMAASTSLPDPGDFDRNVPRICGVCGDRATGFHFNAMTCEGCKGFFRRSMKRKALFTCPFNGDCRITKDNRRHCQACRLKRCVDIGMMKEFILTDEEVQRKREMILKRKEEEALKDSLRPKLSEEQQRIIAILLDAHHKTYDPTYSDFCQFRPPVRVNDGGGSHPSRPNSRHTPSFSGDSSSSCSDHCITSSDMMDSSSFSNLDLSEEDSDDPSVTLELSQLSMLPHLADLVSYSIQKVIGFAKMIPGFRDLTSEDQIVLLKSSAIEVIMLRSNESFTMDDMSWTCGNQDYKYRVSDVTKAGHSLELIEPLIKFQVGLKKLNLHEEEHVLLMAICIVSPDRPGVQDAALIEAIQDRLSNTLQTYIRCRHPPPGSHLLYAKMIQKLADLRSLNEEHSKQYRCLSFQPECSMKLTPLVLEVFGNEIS
Chain of human Retinoid X Receptor beta (RXRb), RXRB (gene 6257) (P28702 whole entry, looked up, the tested form may be a part): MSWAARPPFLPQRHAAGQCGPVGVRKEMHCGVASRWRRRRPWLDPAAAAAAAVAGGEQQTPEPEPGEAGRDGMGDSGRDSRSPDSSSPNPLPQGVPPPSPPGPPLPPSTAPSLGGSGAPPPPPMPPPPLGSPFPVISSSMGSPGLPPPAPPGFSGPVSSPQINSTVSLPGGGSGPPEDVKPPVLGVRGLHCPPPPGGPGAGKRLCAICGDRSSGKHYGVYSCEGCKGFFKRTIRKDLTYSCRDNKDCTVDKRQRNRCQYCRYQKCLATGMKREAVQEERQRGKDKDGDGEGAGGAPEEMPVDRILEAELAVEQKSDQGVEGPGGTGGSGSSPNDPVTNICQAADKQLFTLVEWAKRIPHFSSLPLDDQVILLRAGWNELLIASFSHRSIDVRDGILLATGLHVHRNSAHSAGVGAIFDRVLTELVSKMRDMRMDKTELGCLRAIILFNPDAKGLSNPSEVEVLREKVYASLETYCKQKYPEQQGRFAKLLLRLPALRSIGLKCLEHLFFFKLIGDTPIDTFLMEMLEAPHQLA
Chain of human Thyroid Receptor alpha (THRa1), THRA (gene 7067) (P10827 whole entry, looked up, the tested form may be a part): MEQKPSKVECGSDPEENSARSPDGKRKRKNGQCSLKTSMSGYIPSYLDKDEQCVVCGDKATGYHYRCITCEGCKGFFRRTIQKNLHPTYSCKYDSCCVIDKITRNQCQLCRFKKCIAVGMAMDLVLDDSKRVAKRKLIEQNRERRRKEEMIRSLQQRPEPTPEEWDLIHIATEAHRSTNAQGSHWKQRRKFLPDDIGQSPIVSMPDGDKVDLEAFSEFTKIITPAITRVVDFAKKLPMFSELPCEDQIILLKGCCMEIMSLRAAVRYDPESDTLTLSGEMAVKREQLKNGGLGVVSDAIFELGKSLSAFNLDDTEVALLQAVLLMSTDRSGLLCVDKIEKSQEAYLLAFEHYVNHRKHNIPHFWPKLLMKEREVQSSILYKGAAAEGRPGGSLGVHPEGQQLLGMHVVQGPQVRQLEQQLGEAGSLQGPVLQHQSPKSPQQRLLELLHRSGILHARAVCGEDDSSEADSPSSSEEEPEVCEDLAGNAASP

Regarding `COc1ccc2nc(N)sc2c1`, the compound was classed as inactive in experiment [1], in [2], in experiment [3], in experiment [4], in experiment [5] and in experiment [6]. The outcome in experiment [7], in experiment [8], in [9], in experiment [10], in experiment [11] and in [12] was inactive. Besides, the outcome in experiment [13], in experiment [14], in experiment [15], in experiment [16] and in [17] was inactive.
As for `Nc1ccc2cc3ccccc3cc2c1`, the outcome in [1] and in experiment [18] was inactive.
The term AC50 denotes the concentration giving half of the maximal activity seen. For `CC1OC1C1CCC2(C)OC2C1` (stereo not drawn), the compound was classed as inactive in [1], in experiment [2], in [3], in experiment [4], in experiment [5] and in [6]. Also, the outcome in experiment [7], in experiment [8], in experiment [9], in experiment [10], in [11] and in experiment [12] was inactive. For the same compound, the outcome in experiment [13], in experiment [15], in experiment [16] and in [17] was inactive. The AC50 in experiment [14] is 0.0907 µM (active).
As to `CCCCC/C=C\C/C=C\CCCCCCCC(=O)OC`, the call in experiment [1], in experiment [5], in experiment [7], in experiment [9], in experiment [10] and in [13] was inactive. Also, the result in experiment [14] and in experiment [15] was inactive. Also, the AC50 was 29.6 µM (active) in [2]; 20 µM (active) in [3]; 34.4 µM (active) in experiment [4]; 28.7 µM (active) in experiment [6]; 31.4 µM (active) in experiment [8]; 20 µM (active) in [11]. The AC50 in experiment [12] was 20 µM (active); in [16] it was 18.8 µM (active); in [17], 36.2 µM (active).
With `CCCCCC/C=C/C=O`, in [19], the outcome was inactive.
Take `Cc1ccc2c(c1)C(=O)c1ccccc1C2=O`: the outcome in experiment [1] and in [18] was inactive.
Take `COc1cc(NC(=O)CC(C)=O)c(OC)cc1Cl`: the outcome in experiment [19] was inactive.
`c1ccc2c(c1)ccc1ncccc12`: the call in experiment [1], in [5], in experiment [7], in [8], in experiment [10] and in experiment [13] was inactive. Moreover, the outcome in [15], in [16] and in [17] was inactive. For the same compound, the AC50 in [2] is 16.4 µM (active); in experiment [3], 20 µM (active); in experiment [4], 5.9 µM (active); in experiment [6], 20 µM (active); in [9] it was 14.3 µM (active); in [11], 20 µM (active). The AC50 in experiment [12] and in [14] was 20 µM (active) each time.
Take `O=C(C(Cl)Cl)N1CCOC12CCCCC2`: the compound was called inactive in [1] and in experiment [18].
As to `COc1ccc([C@@H]2CC(=O)c3c(O)cc(O[C@@H]4O[C@H](CO[C@@H]5O[C@@H](C)[C@H](O)[C@@H](O)[C@H]5O)[C@@H](O)[C@H](O)[C@H]4O)cc3O2)cc1OC`, the outcome in [1], in experiment [20] and in experiment [18] was inactive.
On to `COC(=O)/C=C/C(C)=C\C=C\C(C)=C\C=C\C=C(C)\C=C\C=C(C)\C=C\C(=O)O`, for which the compound was called inactive in experiment [1] and in [18].
For the compound `CC(C)(C)c1ccc(N)cc1`, the compound was classed as inactive in [1] and in experiment [18].
